Source: PubChem BioAssay
This is a sample that favours compounds with a hit; in the whole collection about 2.9% have one here.
PLCb3 inh: inhibitors of human phospholipase C beta3. inhibition, % at 12.2 µM. Q01970. 370,000 compounds, 0.18% hits. Purified PLC-beta3, fluorogenic substrate, fluorescence. AID 720704; in the data active means inhibition above about 11%
proKLK7 act: proKLK7 (human) activation, primary screen; purified proKLK7, EDANS-DABCYL substrate fluorescence; 100% is mature enzyme control, 0% vehicle; activation, % at 7 µM; 370,000 compounds, 0.9% hits; AID 652039;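 active means activation above the mean of all tested compounds plus 3 SD, computed per campaign excluding outliers beyond control limits, cut at about 13% in these data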
ADAM10 inh: ADAM10 inhibition, QFRET primary screen | O14672 | recombinant ADAM10, EDANS/DABCYL FRET peptide cleavage, 3 h | inhibition, % at 7 µM | 370,000 compounds, 0.62% hits | AID 720582;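 active means inhibition above a per-campaign cutoff equal to the mean of compounds falling between control-based bounds plus 3 SD, cut at about 20% in these data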
ADAM17 inh: inhibits human ADAM17; recombinant ADAM17, EDANS/DABCYL FRET peptide cleavage; 370,000 compounds, 0.83% hits; inhibition, % at 6.95 µM; P78536;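 active means inhibition above the mean of compounds lying between control limits plus 3 SD, set per campaign, cut at about 8.5% in these data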
PLC-gamma1 inh: PLC-gamma1 (human) inhibition, primary screen | purified PLC-gamma1, fluorogenic substrate, fluorescence | inhibition, % at 12.2 µM | 370,000 compounds, 0.84% hits; in the data active means inhibition above about 9.5%
Target sequence (P19174 whole entry, looked up): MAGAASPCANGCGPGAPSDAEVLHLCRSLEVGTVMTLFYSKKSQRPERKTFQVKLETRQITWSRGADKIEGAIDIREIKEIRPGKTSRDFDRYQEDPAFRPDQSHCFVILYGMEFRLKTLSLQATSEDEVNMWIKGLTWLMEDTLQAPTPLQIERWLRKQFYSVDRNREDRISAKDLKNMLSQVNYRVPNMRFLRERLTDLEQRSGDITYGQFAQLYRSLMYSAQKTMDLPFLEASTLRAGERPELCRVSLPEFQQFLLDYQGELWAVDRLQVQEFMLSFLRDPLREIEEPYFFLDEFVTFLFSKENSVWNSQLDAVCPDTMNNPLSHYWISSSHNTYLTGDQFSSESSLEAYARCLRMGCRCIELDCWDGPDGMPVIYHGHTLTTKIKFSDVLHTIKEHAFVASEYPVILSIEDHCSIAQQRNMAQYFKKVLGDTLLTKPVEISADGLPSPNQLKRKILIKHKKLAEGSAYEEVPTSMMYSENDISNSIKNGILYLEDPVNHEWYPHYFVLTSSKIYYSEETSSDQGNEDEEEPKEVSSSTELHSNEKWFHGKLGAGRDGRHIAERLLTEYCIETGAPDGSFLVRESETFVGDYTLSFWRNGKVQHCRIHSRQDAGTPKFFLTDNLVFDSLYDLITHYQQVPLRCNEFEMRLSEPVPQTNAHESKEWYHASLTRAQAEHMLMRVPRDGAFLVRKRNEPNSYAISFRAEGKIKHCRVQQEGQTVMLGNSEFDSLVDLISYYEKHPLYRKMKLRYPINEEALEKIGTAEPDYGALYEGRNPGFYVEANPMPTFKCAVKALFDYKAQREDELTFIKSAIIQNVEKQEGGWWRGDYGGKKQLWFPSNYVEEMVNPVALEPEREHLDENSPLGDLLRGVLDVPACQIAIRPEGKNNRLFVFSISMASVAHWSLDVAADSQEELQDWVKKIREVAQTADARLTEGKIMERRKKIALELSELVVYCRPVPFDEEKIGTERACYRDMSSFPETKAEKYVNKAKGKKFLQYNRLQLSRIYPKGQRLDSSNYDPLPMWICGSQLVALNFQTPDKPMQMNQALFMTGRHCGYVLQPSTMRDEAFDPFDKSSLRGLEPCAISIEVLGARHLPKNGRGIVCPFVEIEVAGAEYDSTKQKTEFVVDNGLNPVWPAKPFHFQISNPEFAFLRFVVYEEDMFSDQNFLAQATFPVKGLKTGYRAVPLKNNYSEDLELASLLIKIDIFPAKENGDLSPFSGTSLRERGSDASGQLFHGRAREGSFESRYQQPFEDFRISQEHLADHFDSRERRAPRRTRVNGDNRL
proKLK7 act conf: proKLK7 activation, confirmation | shares compounds with proKLK7 act | purified proKLK7, EDANS-DABCYL substrate fluorescence; scaled: vehicle 0, mature enzyme 100 | activation, % at 7 µM | 3,200 compounds, 68% hits | AID 686949;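 active means activation, as change over the incubation, above the mean of all tested compounds plus 3 SD, cut at about 13% in these data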
EDANS-DABCYL int: optically interferes with EDANS-DABCYL signal, flagging KLK7 hits; shares compounds with proKLK7 act; EDANS-DABCYL substrate fluorescence interference, no enzyme, 4 h; solvent 0%, active enzyme control 100%; activation, % at 7 µM; 3,200 compounds, 80% hits;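 active means activation above the all-compound mean plus 3 SD, ignoring values outside control-based bounds, cut at about 4.8% in these data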;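 further: value is the 4 h activation minus the activation read at time zero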
K7 EDANS ctr: optically interferes with EDANS-DABCYL fluorescence, kallikrein-7 activator counter-screen. shares compounds with proKLK7 act. EDANS-DABCYL peptide fluorescence interference, no enzyme. EC50, µM. 250 compounds, 20% hits;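 active means compounds that raise the fluorescence signal in this interference counterscreen, with EC50 at or below 10 µM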;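 further: intact quenched peptide substrate alone read at 355 nm excitation and 520 nm emission; signal is fluorescence gain from T0 to T4 after four hours at room temperature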
Hits are given with their value; – = inactive; · = no result given.

SMILES | PLCb3 inh | proKLK7 act | ADAM10 inh | ADAM17 inh | PLC-gamma1 inh | proKLK7 act conf | EDANS-DABCYL int | others
CCCn1nc(C(=O)Oc2ccc3c(C)cc(=O)oc3c2)c2ccccc2c1=O | – | 54.1 | – | – | – | 68.2 | 72.2
COc1ccc(-n2c(=S)[nH]c3cc(C(=O)NCc4cccnc4)ccc3c2=O)c(OC)c1 | – | – | – | – | – | · | ·
CCCCn1c(SCC(=O)Nc2ccc(OC)cc2)nc2ccc(N3CCOCC3)cc2c1=O | – | 16.6 | – | – | – | – | –
COc1ccccc1N=c1oc2cc(O)ccc2cc1C(N)=O | – | 39 | – | – | – | 18 | 23
COC(=O)c1ccccc1NC1CC(=O)N(c2c(C)cccc2C)C1=O (stereo not given) | – | 88 | – | – | – | 48 | 49
COc1ccc2c(c1)c1ncn(CCN3CCCC3)c(=O)c1n2C | – | 24 | – | – | – | – | 5.9
CCOC(=O)Cn1cc(Cl)cc(C(=O)Nc2ccccc2)c1=O | – | – | – | – | – | · | ·
O=C(c1ccc(NS(=O)(=O)c2cccc([N+](=O)[O-])c2)cc1)N1CCCCCC1 | – | – | – | – | – | · | ·
COc1ccccc1-c1nnc2sc(-c3cc4ccccc4o3)nn12 | – | – | – | – | – | · | ·
O=C(O)c1c2c(nc3ccccc13)/C(=C/c1ccc(O)cc1)CC2 | – | 28 | – | – | – | 68 | 70
COc1ccc(OC)c2c1C(=O)CC2C (stereo not given) | – | 43 | – | – | – | 49 | 49
CC(C)Oc1cccc(C(=O)C2CCCN(C(=O)c3cc(C(F)(F)F)[nH]n3)C2)c1 (stereo not given) | – | – | – | – | – | · | ·
Cc1ccc(S(=O)(=O)NN2C(=O)c3ccccc3NC2(C)C)cc1 | – | 49 | – | – | – | 50 | 43
Cc1ccc(-c2[nH]c(=O)n3ccncc23)s1 | – | – | – | – | – | · | ·
CC1(C)Nc2ccccc2C(=O)N1NS(=O)(=O)c1ccccc1 | – | 75 | – | – | – | 46 | 42
CC[C@H](C)/C=C(C)/C=C/c1cc2c(cn1)C(=O)[C@@](C)(OC(C)=O)C(O)=C2Cl | – | 85.7 | – | – | – | 108.0 | 123.4
O=C(O)Cc1ccc2c(c1)N(S(=O)(=O)c1cccs1)CC(C(=O)O)O2 (stereo not given) | – | – | – | – | – | · | ·
c1ccc(Nc2nc3ccccc3n3nnnc23)cc1 | – | 19.5 | – | – | – | – | 46.2
Cc1cccc(-c2cccc3nccn23)c1 | – | – | – | – | – | · | ·
Cc1cccc(NC(=O)CC2SC(=NC3CCCCC3)NC2=O)c1 (stereo not given) | – | – | – | – | – | · | ·
CC[C@H](C)/C=C(C)/C=C/C1=CC2=CC(=O)[C@]3(C)OC(=O)[C@@H](C(C)=O)[C@@H]3C2=CO1 | – | 19 | – | – | – | – | 8.1
COc1cc(NS(=O)(=O)c2ccc(NC(=S)NC(=O)/C=C/c3ccc(F)cc3)cc2)ncn1 | – | – | – | – | – | · | ·
O=C(COC(=O)c1cc(Cl)ccc1O)Nc1ccc2c(c1)OCCO2 | – | 19 | – | – | – | 19 | 16
CCOC(=O)C(=NC(C)CC)NNc1cccc(C(F)(F)F)c1 (stereo not given) | – | 17 | – | – | – | 22 | 26
CCCSc1nc(C)c2cc(C)cc(C)c2n1 | – | – | – | – | – | · | ·
SMILES | PLCb3 inh | proKLK7 act | ADAM10 inh | ADAM17 inh | PLC-gamma1 inh | proKLK7 act conf | EDANS-DABCYL int | others
O=C(Cn1cccc1C(=O)c1ccccc1)NCc1ccc(Cl)cc1 | – | – | – | – | – | · | ·
Cc1ccc(C)c(OCc2cc(C(=O)N(C)Cc3ccccn3)no2)c1 | – | – | – | – | – | · | ·
COc1ccc(OC)c(/C=N/NC(=O)c2cc[n+](CC(=O)c3ccccc3)cc2)c1 | – | 31 | – | – | – | 63 | 65
CCC(C)NC(=O)c1cc2c(=O)[nH]c3ccc(C)cc3c2s1 (stereo not given) | – | 35 | – | – | – | – | –
Cn1c(N)c(C#N)c2c(c1=S)COC(C)(C)C2 | – | – | – | – | – | · | ·
CCOCCCN1C(=O)CN(C2CCCCCC2)C(=O)C1c1ccc(OC)cc1 (stereo not given) | – | – | – | – | – | · | ·
COc1ccc(C(=O)Nc2cccc(NC(=O)c3cccs3)c2)cc1OC | – | 35.0 | – | – | – | 22.2 | 29.3
CC12CCC(=O)N1c1c(sc3nc(N4CCOCC4)c4c(c13)CCCC4)C(=O)N2 (stereo not given) | – | 20.3 | – | – | – | 69.0 | 67.7
O=S1(=O)c2ccc(N3CCCC3)cc2Oc2ccccc2CN1Cc1cn(Cc2ccc(C(F)(F)F)cc2)nn1 | – | – | – | – | – | · | ·
Cc1ccc(NC(=O)CO/N=C/c2ccccc2C)c(C)c1 | – | – | – | – | – | · | ·
O=C(O)CC(NS(=O)(=O)c1c(F)cc(F)cc1Br)c1ccccc1Cl (stereo not given) | – | – | – | – | – | · | ·
CC(=O)c1cccc(CN2CCC(n3nccc3NC(=O)c3ccc4c(c3)OCO4)CC2)c1 | – | – | – | – | – | · | ·
COc1ccccc1NC(=O)Nc1ccnn1C1CCN(C(=O)c2cscn2)CC1 | – | – | – | – | – | · | ·
Cc1c(CC(=O)N2CCN(C(=O)C3COc4ccccc4O3)CC2)c(=O)oc2cc(O)c(Cl)cc12 (stereo not given) | – | 89 | – | – | – | 64 | 64
CN1C(=O)C2C(c3ccc(N(C)C)cc3)=NN(Cc3ccccc3)C2C1=O (stereo not given) | – | 24 | – | – | – | 24 | 32
COc1ccc(CN2CCN(c3ncnc4scc(-c5ccc(F)cc5)c34)CC2)cc1 | – | – | – | – | – | · | ·
CCOc1ccc(CN(C)CC(=O)NCc2ccccc2)cc1 | – | – | – | – | – | · | ·
O=[N+]([O-])c1ccc(Sc2nc3ccccc3[nH]2)c(Cl)c1 | – | – | – | – | – | · | ·
Cc1c(CCO)c(=O)n(-c2ccccc2)n1S(=O)(=O)c1c(Cl)cc(Cl)cc1Cl | – | – | – | – | – | · | ·
N#Cc1nc(-c2cccs2)oc1NCCN1CCOCC1 | – | 28 | – | – | – | 42 | 39
COc1ccc(CSc2nncn2N)cc1[N+](=O)[O-] | – | – | – | – | – | · | ·
CN(C)c1oc(-c2cccs2)nc1C#N | – | 39 | – | – | – | 65 | 82
Cc1ccc2nc3c(cc(C#N)c(=O)n3-c3nccs3)c(=O)n2c1 | – | 25 | – | – | – | 61 | 73
O=C(O)c1ccc(-n2nnnc2SCc2cccc(Br)c2)cc1 | – | – | – | – | – | · | ·
